From PubChem BioAssay (Tox21)
Inconclusive results are not listed. Calls of active or inactive are those of the source. Calls come from the whole dose curve; as a rule, active = well fitted cell-killing curve with a large enough effect in the repeat runs; inconclusive = weak or mixed curves, or effect the other way; inactive = flat fitted curve, though single readings scatter.

Assay: qHTS assay to identify small molecule antagonists of the androgen receptor (AR) signaling pathway using the MDA cell line in the presence of 0.5 nM R1881 - cell viability counter screen (AID 1259242); note: nearly all actives have a fitted effect of over 45% in size
Settings: MDA-kb2 viability, CellTiter-Fluor protease fluorescence, 16 h; series mostly up to 92.4 µM
Description: U.S. Tox21 Program National Center for Advancing Translational Sciences [NCATS] NIH Chemical Genomics Center [NCGC] U.S. Environmental Protection Agency [EPA] National Institutes of Environmental Health Sciences [NIEHS] National Toxicology Program [NTP] U.S. Food and Drug Administration [FDA] Tox21 Assay Overview: Androgen receptor (AR) is an important member of the nuclear receptor family. Its signaling plays a critical role in AR-dependent prostate cancer and other androgen related diseases. Considerable attention has been given in the past decades to develop methods to study and screen for the environmental chemicals that have the potential to interfere with metabolic homeostasis, reproduction, developmental and behavioral functions. Therefore AR binding assay for screening androgen antagonists can be used to identify potential endocrine disruptors. MDA-kb2 cells (from ATCC, deposited by Wilson et al.) were used to screen for AR inhibitors against Tox21 compound libraries. These cells are human breast carcinoma cells that were stably transfected with a luciferase reporter gene under control of the MMTV promoter that contains response elements for both androgen receptor (AR) and glucocorticoid receptor (GR). The current screening for identification of AR inhibitors against Tox21 libraries used lower concentration of (0.5 nM) R1881 as a stimulator. The cytotoxicity of the Tox21 compound libraries against MDA-kb2 cell line was tested by measuring live-cell protease activity using CellTiter-Fluor assay in the same wells.
Tox21 Assay Protocol Summary: MDA-kb2 cells (cells cultured without CO2) were dispensed at 3,000 cells/well in 4 uL of culture medium into white wall/solid-bottom 1536-well plates (Corning Life Sciences, Corning, NY) using a Multidrop Combi (ThermoFisher Scientific, Waltham, MA) dispenser. After the assay plates were incubated at a 37C and 0% CO2 for 5 hr, 23 nL of compounds dissolved in DMSO, positive controls or DMSO only was transferred to the assay plate by a Pintool station (Kalypsys, San Diego, CA). The transfer of compounds was followed by the addition of 1 uL of 0.5 nM (final concentration) agonist (R1881)/culture medium using a Flying Reagent Dispenser (FRD, Aurora Discovery, San Diego, CA). The plates were incubated at 37C and 0% CO2 for 16 hr. For cytotoxicity assay, 1 uL of CellTiter-Fluor reagent (Promega Corporation, Madison, WI) was added to each well using the FRD and after 30 min incubation at 37C and 0% CO2, The fluorescence intensity was measured using ViewLux plate reader (PerkinElmer, Shelton, CT).

Structure (SMILES) | outcome
C/C(CC(C)C)=N\O | inactive
CN(C)CCCCl | inactive
Cn1c(=O)c2c(ncn2CCO)n(C)c1=O | inactive
CC(C)c1ccc(C=O)cc1 | inactive
CC(C)Cn1cnc2c1c(=O)n(C)c(=O)n2C | inactive
CC(C)OC(=O)OCOP(=O)(CO[C@H](C)Cn1cnc2c(N)ncnc21)OCOC(=O)OC(C)C | inactive
CCCCOCCOC(=O)COc1ccc(Cl)cc1Cl | inactive
Cn1nnc2c(C(N)=O)ncn2c1=O | inactive
COc1ccc(CCO)cc1 | inactive
c1ccc(B(c2ccccc2)c2ccccc2)cc1 | inactive
C=Cc1ccc(C(C)(C)C)cc1 | inactive
CC1CC(=O)CC(C)(C)C1 (stereo not given) | inactive
C=C(C)[C@@H]1CC=C(C)CC1 | inactive
C[C@]12CCC(=O)C=C1CC[C@H]1[C@@H]3CC[C@](O)(C(=O)CO)[C@@]3(C)C[C@H](O)[C@@]12F | inactive
O=Cc1cc2ccccc2o1 | inactive
CC(C)C[C@@H]1[C@H](c2ccccc2)OC(=O)N1CCCN1CCCCCC1 | inactive
C[C@H]1[C@@H](c2ccccc2)NC(=O)N1C | inactive
O=Cc1ccccc1Cl | inactive
N#CCC(=O)NN | inactive
COc1cc2c(cc1OC)CN(C(=O)[C@H](C)N[C@@H](CCc1ccccc1)C(=O)O)[C@H](C(=O)O)C2 | inactive

Structure (SMILES) | outcome
CC(O)CC(C)O (stereo not given) | inactive
Cc1cccc(Cl)c1 | inactive
CCOCCOCC | inactive
O=C=NCC1CCCC(CN=C=O)C1 (stereo not given) | inactive
C=CCOC(=O)CCCCCC | inactive
O=C(CN1CCNCC1)NC1CCCCC1 | inactive
Nc1nc(-c2ccccc2)c(Br)c(=O)[nH]1 | inactive
CCCCCC/C=C/C(=O)OC | inactive
CC1=C(O)C(=O)C(C)O1 (stereo not given) | inactive
CC(C)[C@H]1CC[C@H](C)C[C@@H]1O | inactive
O=C1OCCO1 | inactive
CC(C)NC(=O)c1ccc(C=O)cc1 | inactive
CCO | inactive
Cc1ncc([N+](=O)[O-])n1CC(C)O (stereo not given) | inactive
COP(=O)(O)OP(=O)(O)OC | inactive
CCCSSCCC | inactive
CCCCCCCCCCCCCBr | inactive
N#Cc1ccccc1O | inactive
CCCC(=O)OCCC(C)CCC=C(C)C (stereo not given) | inactive
CC1=C(C(=O)O)N2C(=O)[C@@H](NC(=O)[C@H](N)C3=CCC=CC3)[C@H]2SC1 | inactive
